The entries come from a sample that favours hits as a whole.
FAK blocker – FAK kinase inhibitors, primary screen, biochemical. Focal adhesion kinase 1 (Homo sapiens), Q05397. biochemical FAK kinase activity assay. inhibition, %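 (tested at 7 µM)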. actives 0.84% (n = 97,000). AID 727, 2007; in the data active = inhibition above about 19%;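 note: 0% = DMSO and 100% = reference compound high control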
D1 mod – D1 CRE-luciferase signal change, two-sided – cell-based, HEK293 D1, dopamine EC30, D1 allosteric modulator project, primary screen; dopamine EC30 potentiation; actives deviate in either direction; B-score at 10 µM; actives 5.9% (n = 58,000); AID 641, 2007;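 active = luminescence count or its row- and column-corrected plate score outside the 99.7% band of the plate's sample wells, on either side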
Pyk2 oligo antag – antagonists of Pyk2 self-association, primary screen, Q293 cells, FERM NanoBiT luminescence, HTS. Protein-tyrosine kinase 2-beta (Homo sapiens), Q14289. active compounds read low. z-score (the deposit names both 25 µM and 10 µM). actives 0.83% (n = 99,000). AID 1347419, 2020;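 active = Z-score of -3 or lower, scaled per plate to the spread of control and sample wells; inactive = z-score above -3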;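 note: negative z-score means lost luminescence so less FERM oligomerization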
CD11b adhes enh – enhancers of CD11b/CD18 adhesion to fibrinogen, primary screen, K562 cells, luminescence. ATPlite luminescence. activation, % at 10 µM. actives 0.07% (n = 93,000);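 active = 10 µM primary screen giving 50% or more activity, confirmed by 40% or more on retest at that dose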
Target sequence (P05107 whole entry, looked up, other chains not shown): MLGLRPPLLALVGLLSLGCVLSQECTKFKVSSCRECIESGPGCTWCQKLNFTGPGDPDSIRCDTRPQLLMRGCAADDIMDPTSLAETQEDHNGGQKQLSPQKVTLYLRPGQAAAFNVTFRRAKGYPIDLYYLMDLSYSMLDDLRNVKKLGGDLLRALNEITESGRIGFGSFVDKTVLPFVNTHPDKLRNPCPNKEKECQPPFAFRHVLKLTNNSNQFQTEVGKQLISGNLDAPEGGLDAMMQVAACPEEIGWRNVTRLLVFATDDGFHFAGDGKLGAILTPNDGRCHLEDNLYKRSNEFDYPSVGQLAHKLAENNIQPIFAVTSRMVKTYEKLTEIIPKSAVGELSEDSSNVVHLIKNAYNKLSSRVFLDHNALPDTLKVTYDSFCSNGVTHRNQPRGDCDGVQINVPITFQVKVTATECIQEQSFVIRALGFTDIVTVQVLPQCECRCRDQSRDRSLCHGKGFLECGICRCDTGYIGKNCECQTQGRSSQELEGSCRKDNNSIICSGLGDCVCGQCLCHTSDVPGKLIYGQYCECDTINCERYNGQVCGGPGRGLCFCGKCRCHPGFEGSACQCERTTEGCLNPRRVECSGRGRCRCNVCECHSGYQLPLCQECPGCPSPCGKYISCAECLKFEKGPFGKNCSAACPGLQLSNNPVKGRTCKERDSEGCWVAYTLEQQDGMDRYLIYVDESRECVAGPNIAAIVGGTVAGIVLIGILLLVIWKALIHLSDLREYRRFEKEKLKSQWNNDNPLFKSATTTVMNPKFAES
DAT uptake mod – changed hDAT dopamine uptake under cocaine IC80, either direction, primary screen, cocaine antagonist project, cell-based, LLC-PK1 hDAT, [14C]-dopamine uptake, MLSMR | LLC-PK1 hDAT cells, [14C]-dopamine uptake with cocaine IC80; actives deviate in either direction | B-score at 10 µM | actives 1.3% (n = 110,000) | AID 449768, 2010;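 active = Z score or B-score, a plate-position-corrected score, falls beyond the plate's 99.7% confidence bounds, in either direction; inactive = both scores lie inside the 99.7% bounds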;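 note: scored against the spread of the other compound wells on the same plate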
Mac1 fbg inh – inhibitors of CD11b/CD18 adhesion to fibrinogen, primary screen, K562 cells, luminescence. AID 1497, 2009. inhibition, % at 10 µM. ATPlite luminescence; Mn2+ added to activate the integrin. Integrin beta-2 (Homo sapiens) + Integrin alpha-M (Homo sapiens), P05107+P11215. actives 0.54% (n = 93,000);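 active = primary inhibition of 50% or more at 10 µM, then 40% or more on retest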
Starred values were filed as active, the others as inactive; x = not tested or not shown.

SMILES	FAK blocker	D1 mod	Pyk2 oligo antag	CD11b adhes enh	DAT uptake mod	Mac1 fbg inh
COC(=O)c1sccc1NC(=O)c1ccoc1C	-1	0.52	0.22	-4	-1.2	-11
CCOc1ccc(CCNC(=O)c2ccc(N3CCCC3=O)cc2)cc1OCC	1	x	1.6	6	-7.7*	1
c1ccc(OCc2nn3c(-c4ccncc4)nnc3s2)cc1	x	0.005	0.73	-5	0.57	18
CCOc1ccc2nc(NC(=O)c3ccc(OC)c(S(=O)(=O)N4CCOCC4)c3)sc2c1	1	x	-3.7*	3	0.57	-34
Cc1[nH]nc2c1C(c1cccnc1)N(c1ccc(Br)cc1)C2=O (configuration not stated)	1	0.28	-4*	x	0.68	x
COC(=O)CSc1nc2ccc(NC(=O)c3ccccc3C(=O)N3CCOCC3)cc2s1	x	x	x	6	x	-19
CC(C)n1c(-c2ccc(N(C)C)cc2)nc2ccccc21	1	-4.6*	-0.08	-1	0.49	27
Cc1nc(NCCc2ccc(S(N)(=O)=O)cc2)c2c(C)c(C)sc2n1	3	x	0.72	-2	-0.56	14
CSc1ccc(CNc2cccc3ccccc23)cc1	-1	x	-4.3*	-1	0.14	7
CS(=O)(=O)N(CC(=O)NCCc1ccccc1)C1CCCCC1	0	x	1.2	4	1.6	4
CC(=O)CCc1ccc2oc(C(=O)O)c(C)c2c1	2	-0.78	0.57	-1	-1.9	-3
N#Cc1cc2c(nc1SCC(O)CS(=O)(=O)Cc1ccccc1)CCCC2 (configuration not stated)	-1	-3.6*	-0.41	-1	-0.31	3
CCOc1ccccc1Oc1ccc(C(F)(F)F)cn1	2	-4*	0.47	8	-0.021	-18
O=C(NCc1ccco1)c1nnc(Cc2ccc(Cl)cc2)o1	-4	x	x	0	2.6*	-16
COc1ccc2nc(C)cc(SCC(=O)O)c2c1	7	-0.027	0.13	-1	2.3	-11
COc1ccc(N2C(=O)C3CCCN3C2c2cccc(C)c2)cc1Cl (configuration not stated)	-2	-0.73	-0.31	2	-1.8	-26
O=C(NCCN1C(=O)S/C(=C\c2ccccc2F)C1=O)C1CCCN1C(=O)c1cccs1 (configuration not stated)	x	x	x	3	x	0
CCc1ccc(S(=O)(=O)NC(CC(=O)O)c2ccccc2)cc1 (configuration not stated)	-10	-6.5*	1.6	2	-0.7	46
c1ccc2nc(-c3nc4ccccc4o3)ccc2c1	x	-3.9*	-1.1	0	-0.83	20
CCOC(=O)c1nn(-c2ccccc2F)c(-c2ccccc2)c1C(=O)c1ccccc1	-3	x	-4*	x	1.2	x
Cc1noc(C)c1-c1ccc2nc[nH]c(=O)c2c1	x	x	x	x	0.25	x
COC(=O)/C(=C(/F)SCC(C)=O)C(F)(F)F	1	x	x	-8	-0.55	-3
CCOC(=O)C(C(=O)Nc1ccccc1C)C1CCCCC1 (configuration not stated)	-1	x	-0.02	-1	-0.51	-40
COC(=O)c1cccc(NC(=O)NC23CC4CC(CC(C4)C2)C3)c1	3	x	-1.8	-1	0.91	-7
Cc1cccc(NC(=O)c2nc[nH]c2C(=O)N[C@@H](CC(C)C)C(=O)OC(C)(C)C)c1	x	x	x	x	2.7*	x
COC(=O)C(NC(=O)c1ccco1)(Nc1ccc(Br)cn1)C(F)(F)F (configuration not stated)	0	-0.5	-0.89	-4	-0.46	1
Oc1cc(O)c2c(c1)O[C@H](c1ccc(O)c(O)c1)[C@@H](O)C2	x	x	x	x	-0.75	x
Cc1ccc(C2c3c(-c4ccccc4O)n[nH]c3C(=O)N2Cc2ccncc2)cc1 (configuration not stated)	1	x	-2.4	x	-0.89	x
Cc1cc(C)n(CC2CC(=O)N(c3ccc(C)c(Cl)c3)C2=O)n1 (configuration not stated)	x	x	x	7	x	8
